SIRT5 inh = blocks human SIRT5 desuccinylation of peptide. Purified SirT5, succinyl-peptide AMC, trypsin-coupled fluorescence. inhibition, % at 15 µM. 330,000 tested, 1.1% active. AID 652115; in the data active = inhibition above about 15%; inconclusive = no clear call, values can overlap the other calls
Target sequence (Q9NXA8 whole entry, looked up): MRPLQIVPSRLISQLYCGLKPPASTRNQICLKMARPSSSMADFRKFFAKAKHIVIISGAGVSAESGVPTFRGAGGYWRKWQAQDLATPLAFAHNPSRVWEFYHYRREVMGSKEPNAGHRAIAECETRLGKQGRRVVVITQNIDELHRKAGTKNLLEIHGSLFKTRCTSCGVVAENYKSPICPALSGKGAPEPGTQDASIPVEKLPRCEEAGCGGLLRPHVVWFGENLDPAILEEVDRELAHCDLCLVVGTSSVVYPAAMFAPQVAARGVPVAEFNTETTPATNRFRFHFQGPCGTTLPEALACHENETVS
Rtt109 HAT inh = inhibitors of Candida albicans Rtt109/Vps75 histone acetyltransferase; inhibition, % at 34.9 µM; 330,000 tested, 0.16% active; purified Rtt109/Vps75, ThioGlo CoA-SH fluorescence, 4 h;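 active = inhibition of at least 50% in every replicate; inconclusive = best replicate reaches 50% inhibition but some replicates fall short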
Target sequence (Q5AAJ8 whole entry, looked up): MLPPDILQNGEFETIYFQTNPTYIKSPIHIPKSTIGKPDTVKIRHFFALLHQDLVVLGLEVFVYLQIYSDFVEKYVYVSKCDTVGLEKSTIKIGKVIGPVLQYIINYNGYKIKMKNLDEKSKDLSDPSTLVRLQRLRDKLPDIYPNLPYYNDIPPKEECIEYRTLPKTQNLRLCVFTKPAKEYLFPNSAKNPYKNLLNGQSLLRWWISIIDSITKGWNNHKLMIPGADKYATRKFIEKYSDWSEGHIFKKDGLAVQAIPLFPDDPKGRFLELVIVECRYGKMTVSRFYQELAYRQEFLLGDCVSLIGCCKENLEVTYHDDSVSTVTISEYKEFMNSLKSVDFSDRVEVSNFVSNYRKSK
DENV2 CPE = inhibitors of DENV2 cytopathic effect; DENV2-infected cells, cytopathic effect rescue, plate reader; CPE inhibition, % at 9.99 µM; 350,000 tested, 1.7% active; in the data active = CPE inhibition above about 20%, passing the limit was not always enough; inconclusive = no clear call, values can overlap the other calls; tested in BHK-21 cells;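 note: 0% = median of neutral control wells and 100% = median of positive control wells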
ERp5 block = inhibitors of human ERp5. inhibition, % at 9.99 µM. 350,000 tested, 0.05% active. Q15084. ERp5 insulin aggregation, absorbance 650 nm, 90 min;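 active = mean replicate inhibition above about 25%, with every replicate also reaching it, limit read from the data, passing the limit was not always enough; inconclusive = only one of those two criteria met; inactive = neither criterion met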
PDI inh = blocks human protein disulfide isomerase activity | P07237 | PDI insulin aggregation turbidity, A650, 90 min | inhibition, % at 10 µM | 350,000 tested, 0.052% active;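 active = mean inhibition across replicates of 30% or more, whatever share of single replicates reach that level; inconclusive = mean inhibition below 30% while every single replicate reaches 30%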
* = called active by the depositor; ? = inconclusive; · = no result given; ! = repeats disagree. Most compounds without a hit are left out; they make up all but 2.3% or so of the library.

SMILES | SIRT5 inh | Rtt109 HAT inh | DENV2 CPE | ERp5 block | PDI inh
O=C(CSc1ccc(-c2ccccc2)nn1)c1cccs1 | 16.2* | 4.7 | · | 4.9 | -1.8
CC(C)(C)c1ccc(C(=O)Nc2cccc3ncccc23)cc1 | 2.0 | · | -7.3 | 3.8 | 9.3
CC1CCCN(CCOc2cccc(Oc3ccccc3)c2)C1 (configuration not stated) | -7.7 | 3.7 | 53.4* | 4.1 | 8.0
C[C@@H]1CCCCO[C@H](CN(C)C(=O)CCCN(C)C)[C@@H](C)CN([C@@H](C)CO)C(=O)c2cc(NC(=O)Nc3cccc4ccccc34)ccc2O1 | 17.6* | · | -3.8 | -0.2 | ·
COCC#Cc1cnc2c(c1)C(=O)N([C@H](C)CO)C[C@H](C)[C@H](CN(C)C(=O)C1CCCCC1)O2 | -5.2 | · | -0.5 | -3.0 | ·
CC(=O)N1CC2(C1)[C@H](c1ccc(-c3ccccc3C)cc1)[C@@H](CO)N2C(=O)CC1CC1 | -2.7 | · | -6.4 | -3.7 | ·
CCN(CC(=O)Nc1ccccc1OC)CC(=O)Nc1ccccc1-c1ccccc1 | · | -3.0 | ? | 1.7 | 3.0
C[C@@H]1CN([C@@H](C)CO)S(=O)(=O)c2ccc(C3=CCCCC3)cc2O[C@H]1CN(C)C(=O)Cc1ccccc1 | 16.0* | · | -13.2 | -5.2 | ·
CC(C)NC(=O)Nc1ccc2c(c1)CC(=O)N([C@H](C)CO)C[C@H](C)[C@@H](CN(C)Cc1ccccc1)O2 | -3.2 | · | -5.8 | 2.8 | ·
C[C@@H]1CN([C@@H](C)CO)C(=O)c2cccc(NC(=O)c3ccc(-c4nccs4)cc3)c2O[C@@H]1CN(C)S(C)(=O)=O | -2.0 | · | 24.0* | -2.0 | ·
CCc1c(-c2cccc(Cl)c2)ncn1Cc1cccc(-c2ccccc2)c1 | 4.8 | · | 22.2* | 4.3 | ·
C[C@H](CO)N1C[C@H](C)[C@H](CN(C)CC2CC2)Oc2c(NS(=O)(=O)c3cccs3)cccc2C1=O | 0.6 | · | 1.3 | 2.5 | ·
O=[N+]([O-])c1cc(Cl)c2cccnc2c1O | 16.6* | -4.7 | 5.3 | -0.4 | -1.2
COc1ccc(C(=O)N2C[C@H]3[C@@H](c4ccccc42)[C@@H](CO)N3C(=O)NC(C)C)cc1 | -0.3 | · | 14.0 | 3.5 | ·
COc1cccc(NC(=O)COc2cccc3c2CCNC3=O)c1 | -2.0 | -3.1 | 27.6* | 5.4 | -13.9
C[C@@H]1CN([C@H](C)CO)C(=O)c2cc(NC(=O)NC3CCCCC3)ccc2O[C@@H](C)CCCCO[C@H]1CN(C)C(=O)Nc1ccc2c(c1)OCO2 | · | · | 100.9* | · | ·
O=C(c1ccccc1)N1C[C@H]2[C@@H](c3ccccc31)[C@H](CO)N2C(=O)c1ccccn1 | 0.6 | · | 25.2* | 2.2 | ·
COc1ccc(S(=O)(=O)Nc2ccc3c(c2)C(=O)N([C@@H](C)CO)C[C@@H](C)[C@H](CN(C)S(=O)(=O)c2ccc(C)cc2)OCCCC[C@@H](C)O3)cc1 | 18.5* | · | ? | 0.7 | ·
CC(C)(C)OC(=O)NCc1ccc(CNC(=O)c2nc[nH]c2C(=O)N2CCc3ccccc3C2)cc1 | · | 14.6 | 59.9* | 0.5 | -1.5
Cc1noc(C)c1S(=O)(=O)Nc1ccc2c(c1)C(=O)N([C@@H](C)CO)C[C@H](C)[C@H](CN(C)S(C)(=O)=O)O2 | -1.1 | · | 4.4 | 12.4 | ·
CC1Cc2ccccc2N1C(=O)c1ccc(N2CCCC2)c([N+](=O)[O-])c1 (configuration not stated) | 0.7 | 57.5* | 1.0 | -1.7 | 17.4
C[C@@H]1CN([C@H](C)CO)C(=O)c2cc(C3=CCCC3)cnc2O[C@@H]1CN(C)C(=O)Nc1ccc(C(F)(F)F)cc1 | -1.0 | · | 32.7* | 5.0 | ·
Cc1noc(C)c1NC(=O)Nc1ccc2c(c1)C(=O)N([C@H](C)CO)C[C@H](C)[C@H](CN(C)Cc1ccc(Cl)c(Cl)c1)OCCCC[C@@H](C)O2 | 3.6 | · | 35.5* | 2.5 | ·
C[C@H](CO)N1C[C@H](C)[C@@H](CN(C)Cc2ccccc2)Oc2ncc(Br)cc2C1=O | 0.0 | · | 8.0 | -6.9 | ·
C[C@@H]1CCCCO[C@@H](CN(C)S(=O)(=O)c2ccc(F)cc2)[C@@H](C)CN([C@H](C)CO)C(=O)c2cc(NC(=O)Nc3ccc(C(F)(F)F)cc3)ccc2O1 | 3.8 | · | 87.6* | 0.5 | ·
SMILES | SIRT5 inh | Rtt109 HAT inh | DENV2 CPE | ERp5 block | PDI inh
CC(C)NC(=O)N(C)C[C@H]1OCCCC[C@@H](C)Oc2ccc(NC(=O)Nc3ccc(F)cc3)cc2C(=O)N([C@H](C)CO)C[C@@H]1C | -1.8 | · | 1.0 | 2.5 | ·
C[C@@H]1CN([C@H](C)CO)C(=O)Cc2cc(NS(=O)(=O)c3ccc(Cl)cc3)ccc2O[C@@H]1CN(C)CC1CCCCC1 | · | · | 48.9* | 8.4 | ·
COc1ccc(C(=O)NCC(=O)OCc2ccccc2F)cc1 | 31.8* | -2.8 | 3.1 | 11.2 | 3.7
C[C@@H]1CCCCO[C@@H](CN(C)Cc2ccncc2)[C@H](C)CN([C@H](C)CO)C(=O)c2cc(NS(=O)(=O)c3ccc(F)cc3)ccc2O1 | 3.3 | · | -1.9 | 1.4 | ·
Cc1ccccc1-c1cnc2c(c1)C(=O)N([C@@H](C)CO)C[C@@H](C)[C@H](CN(C)CC1CCOCC1)O2 | 1.2 | · | · | 3.8 | ·
O=C(Nc1ccccc1)N1C[C@@H]2[C@H](c3ccccc31)[C@@H](CO)N2C(=O)c1ccccn1 | -1.9 | · | 71.2* | -0.8 | ·
CCCC#Cc1ccc2c(c1)O[C@H](CN(C)Cc1ccncc1)[C@H](C)CN([C@@H](C)CO)S2(=O)=O | 0.1 | · | 5.6 | -6.2 | ·
CSc1cccc(CN2CCN(Cc3ccc(F)c(F)c3)C(CCO)C2)c1 (configuration not stated) | 15.6* | -0.1 | · | -2.4 | 4.1
O=C(CN1CCOCC1)N[C@H]1CC[C@H](CCNC(=O)C2CCCC2)O[C@H]1CO | 1.6 | · | -3.8 | -2.2 | ·
O=C1/C(=C/C=C/c2ccco2)SC(=S)N1c1ccc(O)cc1 | 13.7 | 13.0 | 1.1 | -5.2 | 5.2
OC(COC(c1ccc(F)cc1)c1ccc(F)cc1)CN1CCCC1 (configuration not stated) | -1.8 | 3.2 | 40.5* | 2.9 | 5.8
Cc1noc(C)c1S(=O)(=O)Nc1ccc2c(c1)C(=O)N([C@H](C)CO)C[C@H](C)[C@@H](CN(C)Cc1ccc(Cl)c(Cl)c1)OCCCC[C@H](C)O2 | 15.5* | · | 1.1 | -3.7 | ·
C[C@H](CO)N1C[C@H](C)[C@@H](CN(C)C)Oc2cc(-c3ccc(F)cc3)ccc2S1(=O)=O | -1.8 | · | 2.7 | -5.8 | ·
C[C@H]1CN([C@@H](C)CO)C(=O)Cc2cc(NS(=O)(=O)c3ccc(Cl)cc3)ccc2O[C@H]1CN(C)C(=O)NC1CCCCC1 | 0.2 | · | 32.5* | 5.8 | ·
CNC[C@H]1Oc2c(NS(=O)(=O)c3cccs3)cccc2C(=O)N([C@@H](C)CO)C[C@H]1C | -0.8 | · | 26.5* | -8.4 | ·
O=C(Nc1nccs1)c1cccc2ccccc12 | 17.8* | 7.1 | 4.9 | 3.1 | 2.0

Bioassay records as filed in PubChem.
